PubChem BioAssay (EPA / NIEHS)
Results filed as inconclusive are left out. The source made the active and inactive calls. The calls were made as follows, unless noted: active = hit-call score of the fitted dose curve at least 0.9, where 1 is the maximum; inactive = score below 0.9.

Key:
[1] = ATG_PBREM_CIS: Attagene CIS-FACTORIAL HepG2 Assay for human Phenobarbital-responsive Enhancer Module (PBREM) (AID 2282955); details: HepG2 PBREM cis-reporter, Attagene multiplexed transcription; actives raise or lower the signal
Outline: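 Readout: reporter mRNA, fluorescent RT-PCR fragments separated by capillary electrophoresis. System: HepG2 transiently transfected with cis-regulated reporter units. Exposure: 24 h. Analysis: bidirectional, DMSO baseline.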

[2] = biological target: Paired box protein Pax-6 (Homo sapiens) (UniProt P26367); assay: ATG_Pax6_CIS: Attagene CIS-FACTORIAL HepG2 Assay for human Paired Box 6 (PAX6) (AID 2282956); details: HepG2 CIS-FACTORIAL PAX6 reporter transcription, RNA readout; actives raise or lower the signal
Sequence of Paired box protein Pax-6 (Homo sapiens) (P26367 whole entry, looked up): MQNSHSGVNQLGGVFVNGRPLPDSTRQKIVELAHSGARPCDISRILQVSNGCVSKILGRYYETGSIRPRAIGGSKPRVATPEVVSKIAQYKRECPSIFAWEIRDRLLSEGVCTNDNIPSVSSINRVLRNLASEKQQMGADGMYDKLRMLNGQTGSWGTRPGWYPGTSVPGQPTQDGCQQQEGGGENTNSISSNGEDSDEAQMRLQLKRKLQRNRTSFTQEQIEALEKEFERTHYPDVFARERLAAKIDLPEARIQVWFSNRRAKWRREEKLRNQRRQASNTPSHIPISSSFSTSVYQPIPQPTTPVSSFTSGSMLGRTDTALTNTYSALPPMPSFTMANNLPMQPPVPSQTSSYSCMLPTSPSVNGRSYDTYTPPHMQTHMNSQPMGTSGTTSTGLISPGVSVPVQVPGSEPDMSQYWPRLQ
Outline: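 Readout: reporter transcript fluorescence after RT-PCR and capillary electrophoresis. Cells: HepG2, transiently transfected with cis-regulated MRTUs. Exposure 24 h. Gain or loss of signal fitted bidirectionally relative to DMSO.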

[3] = ATG_PXRE_CIS: Attagene CIS-FACTORIAL HepG2 Assay for human Pregnane X Receptor Element (PXRE) (AID 2282957); details: HepG2 Attagene CIS-FACTORIAL PXRE reporter, mRNA; actives raise or lower the signal
Outline: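 Read-out: fluorescence of reporter-specific RT-PCR products resolved by capillary electrophoresis, fitted bidirectionally relative to DMSO. Human HepG2 liver cells carried transfected cis-promoter reporter units and were exposed to chemicals for 24 h.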

[4] = ATG_PPRE_CIS: Attagene CIS-FACTORIAL HepG2 Assay for human Peroxisome Proliferator-activated Response Element (PPRE) (AID 2282958); details: HepG2 PPRE cis-element reporter, Attagene transcription factor profiling; actives raise or lower the signal
Outline: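 After human HepG2 hepatoma cells were transiently transfected with cis-promoter reporter constructs, they were exposed to test chemicals for 24 hours. Reporter RNA was then reverse-transcribed, PCR-amplified, FAM-labeled, HpaI-digested and quantified by capillary electrophoresis.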

[5] = ATG_RORE_CIS: Attagene CIS-FACTORIAL HepG2 Assay for human RAR-related Orphan Receptor Element (RORE) (AID 2282959); details: HepG2 Attagene cis-factorial RORE reporter, mRNA; actives raise or lower the signal
Outline: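 Measured here: transcript induction of a cis-regulated reporter in HepG2 cells transiently transfected via FuGene 6. After 24 h, RNA was processed by RT-PCR and fluorescent capillary electrophoresis; DMSO defined baseline activity.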

[6] = ATG_Sox_CIS: Attagene CIS-FACTORIAL HepG2 Assay for human SRY-box transcription factor (SOX) (AID 2282960); details: HepG2 Attagene cis-factorial SOX reporter, mRNA; actives raise or lower the signal
Outline: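 Using transiently transfected HepG2 cells, reporter transcription driven by cis elements was assessed 24 h after dosing. Signal was fluorescence of capillary-separated RT-PCR products, with DMSO defining baseline activity.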

[7] = biological target: Transcription factor Sp1 (Homo sapiens) (UniProt P08047); assay: ATG_Sp1_CIS: Attagene CIS-FACTORIAL HepG2 Assay for human Specificity Protein 1 (Sp1) (AID 2282961); details: HepG2 Sp1 cis-reporter transcription, actives raise or lower the signal
Sequence of Transcription factor Sp1 (Homo sapiens) (P08047 whole entry, looked up): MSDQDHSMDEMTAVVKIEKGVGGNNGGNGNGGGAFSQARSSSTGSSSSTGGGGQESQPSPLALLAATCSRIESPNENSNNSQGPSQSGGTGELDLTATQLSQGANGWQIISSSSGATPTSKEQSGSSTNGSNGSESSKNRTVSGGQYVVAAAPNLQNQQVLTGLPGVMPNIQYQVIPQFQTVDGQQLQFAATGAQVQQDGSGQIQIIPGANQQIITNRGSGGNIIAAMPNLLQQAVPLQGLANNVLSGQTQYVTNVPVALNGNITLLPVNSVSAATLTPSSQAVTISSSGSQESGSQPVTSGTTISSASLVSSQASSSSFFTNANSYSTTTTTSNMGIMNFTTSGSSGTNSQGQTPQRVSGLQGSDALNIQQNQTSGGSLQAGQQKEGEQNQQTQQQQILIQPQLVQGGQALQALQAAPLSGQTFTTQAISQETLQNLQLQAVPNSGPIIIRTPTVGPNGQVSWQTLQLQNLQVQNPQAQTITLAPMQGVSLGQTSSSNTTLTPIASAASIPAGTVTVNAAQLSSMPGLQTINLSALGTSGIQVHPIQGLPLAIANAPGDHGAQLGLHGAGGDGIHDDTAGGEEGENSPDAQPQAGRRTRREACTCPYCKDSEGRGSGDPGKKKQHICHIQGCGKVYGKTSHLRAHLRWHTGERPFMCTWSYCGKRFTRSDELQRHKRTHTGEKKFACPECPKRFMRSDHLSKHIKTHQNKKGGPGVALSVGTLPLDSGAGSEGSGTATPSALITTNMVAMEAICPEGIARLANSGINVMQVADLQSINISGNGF
Outline: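 After transient transfection of HepG2 cells with cis-promoter reporter units and 24 h chemical treatment, reporter transcripts were quantified by RT-PCR and capillary electrophoresis fluorescence. Gain- and loss-of-signal fitted against DMSO.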

[8] = ATG_SREBP_CIS: Attagene CIS-FACTORIAL HepG2 Assay for human Sterol Regulatory Element Binding (SREBP) (AID 2282962); details: HepG2 Attagene cis-factorial SREBP reporter, mRNA; actives raise or lower the signal
Outline: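 Readout: fluorescent reporter-transcript peaks resolved by capillary electrophoresis after RT-PCR. Cells were human HepG2 carrying transfected cis-promoter reporter constructs, dosed for 24 h. Gain or loss of signal was fitted against DMSO controls.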

[9] = biological target: Signal transducer and activator of transcription 3 (Homo sapiens) (UniProt P40763); assay: ATG_STAT3_CIS: Attagene CIS-FACTORIAL HepG2 Assay for human Signal Transducer and Activator of Transcription 3 (STAT3) (AID 2282963); details: HepG2, Attagene cis-factorial STAT3 reporter transcription; actives raise or lower the signal
Sequence of Signal transducer and activator of transcription 3 (Homo sapiens) (P40763 whole entry, looked up, the tested form may be a part): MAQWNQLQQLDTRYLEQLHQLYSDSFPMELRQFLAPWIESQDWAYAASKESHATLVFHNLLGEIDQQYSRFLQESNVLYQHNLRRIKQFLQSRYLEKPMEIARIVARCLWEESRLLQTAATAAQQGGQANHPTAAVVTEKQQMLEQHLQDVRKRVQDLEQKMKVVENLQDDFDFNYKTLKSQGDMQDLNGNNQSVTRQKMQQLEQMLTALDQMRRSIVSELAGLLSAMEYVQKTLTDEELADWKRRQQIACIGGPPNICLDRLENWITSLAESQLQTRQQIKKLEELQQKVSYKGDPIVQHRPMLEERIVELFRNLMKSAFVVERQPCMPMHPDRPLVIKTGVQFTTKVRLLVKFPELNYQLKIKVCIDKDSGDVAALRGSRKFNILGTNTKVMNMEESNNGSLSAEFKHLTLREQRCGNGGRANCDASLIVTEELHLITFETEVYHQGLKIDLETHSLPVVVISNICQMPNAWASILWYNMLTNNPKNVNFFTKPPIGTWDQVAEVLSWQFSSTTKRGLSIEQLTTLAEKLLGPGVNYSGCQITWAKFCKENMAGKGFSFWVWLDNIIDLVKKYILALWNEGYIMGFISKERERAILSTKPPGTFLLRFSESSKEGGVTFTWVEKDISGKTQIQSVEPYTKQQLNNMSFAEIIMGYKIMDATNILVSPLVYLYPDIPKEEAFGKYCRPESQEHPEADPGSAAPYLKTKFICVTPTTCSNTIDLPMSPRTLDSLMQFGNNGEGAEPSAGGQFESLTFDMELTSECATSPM
Outline: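 Fluorescence intensity of 6-FAM-labelled reporter fragments, separated by capillary electrophoresis after RT-PCR, gave the signal. Cells were HepG2 transfected with cis-element reporter units and treated 24 h; fitting was bidirectional relative to DMSO.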

[10] = ATG_TCF_b_cat_CIS: Attagene CIS-FACTORIAL HepG2 Assay for human T-Cell-Factor with beta-catenin (TCF/b-cat) (AID 2282965); details: HepG2 TCF/beta-catenin cis-reporter transcription, actives raise or lower the signal
Outline: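 HepG2, transient MRTU transfection, cis-element-driven reporters (endogenous TFs). 24 h compound exposure. Readout: reporter mRNA by RT-PCR + 6-FAM primer extension, HpaI digest, capillary electrophoresis. Gain/loss fit vs DMSO baseline.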

[11] = ATG_TAL_CIS: Attagene CIS-FACTORIAL HepG2 Assay for human TAL Basal Promoter (AID 2282966); details: HepG2 Attagene cis-factorial TAL promoter reporter; actives raise or lower the signal;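 also: background control endpoint measuring basal TAL promoter reporter mRNA not a specific factor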
Outline: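 HepG2, transient MRTU transfection, 24 h compound exposure; RNA → oligo(dT) RT → PCR → 6-FAM primer extension → HpaI digest → CE fluorescence. Bidirectional curve fit vs DMSO. Background-control readout.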

[12] = ATG_TGFb_CIS: Attagene CIS-FACTORIAL HepG2 Assay for human Transforming Growth Factor (TGF) (AID 2282967); details: HepG2 Attagene CIS TGFb reporter, mRNA transcription; actives raise or lower the signal
Outline: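 Cells were dosed for 24 hours, after which total RNA was reverse-transcribed and reporter sequences amplified, labeled and sized by capillary electrophoresis. Activity was fitted in both directions against DMSO.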

[13] = ATG_VDRE_CIS: Attagene CIS-FACTORIAL HepG2 Assay for human Vitamin D Receptor Element (VDRE) (AID 2282968); details: HepG2 VDRE cis-reporter transcription, actives raise or lower the signal
Outline: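 Compounds were applied for 24 h to HepG2 cells transfected with promoter-regulated reporter units. Total RNA was reverse-transcribed, and reporter amplicons were fluorescently labelled and sized by capillary electrophoresis.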

[14] = biological target: Nuclear receptor subfamily 1 group I member 3 (Homo sapiens) (UniProt Q14994); assay: ATG_CAR_TRANS: Attagene TRANS-FACTORIAL HepG2 Assay for human Constitutive Androstane Receptor (CAR) (AID 2282969; active = hit-call score of the fitted dose curve at least 0.9, where 1 is the maximum;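 also: activators raise reporter mRNA above DMSO so AC50 marks induction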); details: HepG2 Attagene TRANS-FACTORIAL CAR reporter
Sequence of Nuclear receptor subfamily 1 group I member 3 (Homo sapiens) (Q14994 whole entry, looked up, the tested form may be a part): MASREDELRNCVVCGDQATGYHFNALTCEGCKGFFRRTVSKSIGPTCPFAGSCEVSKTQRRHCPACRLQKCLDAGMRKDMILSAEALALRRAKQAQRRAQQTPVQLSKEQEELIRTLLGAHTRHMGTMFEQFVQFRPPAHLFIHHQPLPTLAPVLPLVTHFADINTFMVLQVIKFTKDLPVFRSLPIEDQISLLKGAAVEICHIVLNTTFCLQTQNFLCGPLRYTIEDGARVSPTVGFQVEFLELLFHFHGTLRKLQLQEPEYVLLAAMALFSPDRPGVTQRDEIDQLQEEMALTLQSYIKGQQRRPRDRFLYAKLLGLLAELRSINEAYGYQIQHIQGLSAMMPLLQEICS
Outline: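 Transiently transfected HepG2, multiplex TRANS reporters (CAR-Gal4 chimera driving GAL4-UAS reporter). 24 h dosing. Readout: reporter transcript by RT-PCR + capillary electrophoresis, fluorescence intensity; positive direction vs DMSO.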

[15] = biological target: Estrogen receptor (Homo sapiens) (UniProt P03372); assay: ATG_ERa_TRANS: Attagene TRANS-FACTORIAL HepG2 Assay for human Estrogen Receptor alpha (ERa) (AID 2282970; active = hit-call score of the fitted dose curve at least 0.9, where 1 is the maximum); details: HepG2 Attagene TRANS ERa GAL4 reporter, mRNA
Sequence of Estrogen receptor (Homo sapiens) (P03372 whole entry, looked up, the tested form may be a part): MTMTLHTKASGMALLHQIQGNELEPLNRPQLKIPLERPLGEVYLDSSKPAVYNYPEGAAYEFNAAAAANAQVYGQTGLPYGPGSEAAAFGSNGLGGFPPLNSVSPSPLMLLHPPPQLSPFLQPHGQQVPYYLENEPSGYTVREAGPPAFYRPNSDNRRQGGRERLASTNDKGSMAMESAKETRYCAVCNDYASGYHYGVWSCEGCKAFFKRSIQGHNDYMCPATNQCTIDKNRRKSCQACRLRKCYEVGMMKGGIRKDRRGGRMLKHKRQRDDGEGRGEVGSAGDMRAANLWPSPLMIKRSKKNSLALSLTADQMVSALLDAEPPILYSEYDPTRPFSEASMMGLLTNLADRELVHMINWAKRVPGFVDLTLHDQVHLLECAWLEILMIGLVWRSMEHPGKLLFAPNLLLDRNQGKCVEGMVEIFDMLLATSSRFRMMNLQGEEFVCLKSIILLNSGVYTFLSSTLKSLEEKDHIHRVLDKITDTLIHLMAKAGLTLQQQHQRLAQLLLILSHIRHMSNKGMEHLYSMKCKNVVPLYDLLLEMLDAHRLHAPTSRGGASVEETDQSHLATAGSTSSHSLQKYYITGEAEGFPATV
Outline: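 Reporter mRNA induction after 24 hours, detected by fluorescent RT-PCR and capillary electrophoresis, gives the read-out. Cells are HepG2 transiently transfected with GAL4-UAS reporter transcription units responding to chimeric NR-Gal4. Activity is taken as gain of signal over DMSO baseline.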

[16] = ATG_GAL4_TRANS: Attagene TRANS-FACTORIAL HepG2 Assay for GAL4 (Internal Marker) (AID 2282976; active = hit-call score of the fitted dose curve at least 0.9, where 1 is the maximum); details: HepG2 Attagene TRANS GAL4 internal marker reporter
Outline: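 RT-PCR/capillary electrophoresis readout of reporter mRNA. HepG2, transient MRTU transfection (GAL4-UAS reporters), 24 h compound exposure. Background-control endpoint, positive direction vs DMSO baseline.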

[17] = ATG_TA_CIS: Attagene CIS-FACTORIAL HepG2 Assay for human TA Basal Promoter (AID 2282964); details: HepG2 Attagene CIS-factorial TA basal promoter reporter; actives raise or lower the signal
Outline: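 Steps: transfect HepG2 with MRTUs; dose 24 h; isolate RNA, DNase-treat, reverse-transcribe; PCR and FAM-label reporter cDNA; digest with HpaI 2h at 37 C; run capillary electrophoresis. Activity fitted both directions against DMSO.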

[18] = biological target: X-box-binding protein 1 (Homo sapiens) (UniProt P17861); assay: ATG_Xbp1_CIS: Attagene CIS-FACTORIAL HepG2 Assay for human X-box Binding Protein 1 (XBP1) (AID 2282972); details: HepG2 XBP1 cis-element reporter, Attagene multiplex; actives raise or lower the signal
Sequence of X-box-binding protein 1 (Homo sapiens) (P17861 whole entry, looked up, the tested form may be a part): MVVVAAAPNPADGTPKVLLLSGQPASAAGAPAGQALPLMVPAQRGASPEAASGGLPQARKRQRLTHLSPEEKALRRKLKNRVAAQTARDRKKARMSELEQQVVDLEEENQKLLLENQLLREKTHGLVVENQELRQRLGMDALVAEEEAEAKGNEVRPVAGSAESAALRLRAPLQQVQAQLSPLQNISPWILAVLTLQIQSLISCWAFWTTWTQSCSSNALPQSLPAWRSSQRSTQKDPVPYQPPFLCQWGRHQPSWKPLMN
Outline: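 Read-out: fluorescent reporter mRNA fragments resolved by capillary electrophoresis after RT-PCR. Human HepG2 liver cells carried transfected cis-promoter reporter units and were exposed to chemicals for 24 hours. Gain or loss of signal fitted relative to DMSO baseline.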

[19] = ATG_M_19_TRANS: Attagene TRANS-FACTORIAL HepG2 Assay for M19 Transcription Factor (Internal Marker) (AID 2282974; active = hit-call score of the fitted dose curve at least 0.9, where 1 is the maximum); details: HepG2 Attagene TRANS-FACTORIAL M19 internal marker reporter
Outline: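 Gain-of-signal in reporter mRNA, relative to DMSO, was scored from capillary electrophoresis fluorescence. HepG2 cells carried transiently transfected multiple reporter transcription units and were incubated with test chemicals for 24 h.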

Measured: AC50

NC(=O)c1cnccn1
not listed: [17] | [18] | [19]
inactive: all other assays above

CC(C)N1C(=O)c2ccccc2C1=O
active: [3] 37.2 µM | [15] 42.8 µM
not listed: [12] | [16] | [19]
inactive: all other assays above

CN(C)CCC=C1c2ccccc2CCc2ccccc21
active: [3] 13.2 µM | [7] 45.3 µM | [10] 22.1 µM | [13] 23.7 µM | [18] 40 µM
not listed: [16] | [17]
inactive: all other assays above

CCC(C)(CCCC(C)C)OC(C)=O (stereo unspecified)
not listed: [7] | [15]
inactive: all other assays above

CC(O)CNCC(C)O (stereo unspecified)
not listed: [10] | [15] | [19]
inactive: all other assays above

CCCc1ccc(N)cc1
not listed: [14] | [15]
inactive: all other assays above

CCOC(=O)CC(C)C
not listed: [14] | [15] | [17]
inactive: all other assays above

CCCOC(=O)CC
not listed: [14] | [15] | [18]
inactive: all other assays above
